# From PubChem BioAssay AID1069 (NMMLSC, 2008)
# Values without a mark were called inactive. Activity calls are given as the source filed them.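 Rule for the calls: active = high combined rank on largest and smallest cell-count-weighted shift across three tests, rank score above 45, floors 50 and 25 (some results past the limit were not filed as active); inactive = the rest.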
# Test: activators of LNCaP cell differentiation, retest, confirmation, side scatter shift, flow cytometry (AID 1069);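 note: LNCaP human prostate cancer cells in low-serum medium with charcoal-stripped FBS; percent of cells with raised granularity gated so DMSO controls show 10%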
# Details: 4 d, at 100 µM, stronger effect = higher value
row,SMILES,side scatter shift
1,CCN(CC)CCCNC(=O)c1cc(-c2ccc(Cl)c(Cl)c2)on1,22.7%
2,CC(=O)c1cccc(NC2c3ccccc3C(=O)N2Cc2ccc3c(c2)OCO3)c1 (stereo not given),24%
3,COc1cccc(-c2cc(C(=O)N3CCCc4ccccc43)no2)c1,22.2%
4,CN1CCN(c2oc(COc3ccc(-c4ccccc4)cc3)nc2C#N)CC1,40%
5,Cc1cc(N2CCN(C)CC2)nc2ccc(NC(=O)c3ccc(Br)o3)cc12,0% (active)
6,C=CCn1c(=N)n(CC(O)COc2ccc(OC)cc2)c2ccccc21 (stereo not given),18.9%
7,CCOC(=O)N1CCC(NC(=O)C2CCCN(Cc3nc(-c4cccc(Cl)c4)oc3C)C2)CC1 (stereo not given),21.2%
8,CCc1cc(C)cc(OCCNC(=O)c2ncn[nH]2)c1,3.5%
9,Cc1ccccc1-c1nc(CN2CCC(C(=O)NCCCN3CCOCC3)CC2)c(C)o1,78.9% (active)
10,O=c1cc(-c2ccccc2)[nH]c2ccccc12,22.2%
11,Cc1ccnc(NC(=O)CCC(=O)N(CC(=O)NC2CCCCC2)c2cccc(C)c2C)c1,11.1%
12,Cc1ccccc1Cn1cnc2c(cnn2C(C)(C)C)c1=O,15.4%
13,Cc1ccc(-c2noc(CCC(=O)NC3CCN(Cc4ccccc4)CC3)n2)cc1,33.3%
14,Cc1ccc(C)c2[nH]c(=O)c(CN(CCN3CCCC3)C(=O)Nc3cccc(Cl)c3)cc12,20%
15,CCc1ccc(-c2nc(CN3CCCC(C(=O)NCCc4ccc(OC)c(OC)c4)C3)c(C)o2)cc1 (stereo not given),25%
